Results filed as inconclusive are left out. Activity calls are given as the source filed them. Calls follow the shape of the dose curve; as a rule, active = well fitted inhibition curve with a large enough effect; inconclusive = small, poorly fitted or top-dose-only effect; inactive = no such curve, though single readings can be large or run the other way.
What follows are molecules tested against N-terminal Xaa-Pro-Lys N-methyltransferase 1 (Homo sapiens) (UniProt Q9BV86) (assay: Orthogonal qHTS for Inhibitors of N-terminal methyltransferase 1 (NTMT1): ThioGlo Assay). Conditions: NTMT1 SAHH-coupled ThioGlo fluorescence, 30 min; series mostly up to 84.5 µM.
Text: Assay Submitter (PI): Rong Huang Ph.D. Purdue University, West Lafayette, IN 47907 The N-terminal methytransferase 1 is the first methyltransferase that methylates protein alpha-N-amines and plays an important role in regulating cell mitosis, chromatin interactions and DNA repair. It is observed to be over-expressed in various cancer patient tissues like malignant melanoma and colorectal cancer tissues. Knockdown of NTMT1 in cancer cells causes cell mitotic defects and enhances sensitivity to DNA damaging chemotherapeutics. […] These critical cellular processes in which NTMT1 is implicated, coupled with emerging links to cellular dysfunction, strengthen the inference that NTMT1 is a compelling novel anticancer target. Progress have been made in understanding the molecular properties of NTMT1 and the biological consequences of protein alpha-N-terminal methylation, but there are no specific small molecule probes available for NTMT1 to fully characterize its MTase activity. To address this unmet need, a panel of assay is created and established to enable quantitative high-throughput screening (qHTS) for novel, potent, and selective small molecule NTMT1 inhibitors. Two orthogonal qHTS that use different reagents (ThioGlo vs. MTaseGlo) are developed for primary robotic screening against the NCATS chemical library of more than 400,000 small molecules. Identified inhibitors are reacquired, validated, and further characterized. […] Early Translation Branch (ETB) National Center for Advancing Translational Sciences (NCATS) National Institute of Health (NIH)
Materials: NTMT1 enzyme, substrate SPKRIA, control peptide RCC1-6 is provided by the Huang laboratory. MTaseGlo Assay: PROTOCOL TABLE; SEQUENCE No. (e.g., 1, 2, 3, etc.); […] (e.g., Cells, Incubation, Reagent, etc.); VALUE; DESCRIPTION 1; Enzyme; 3 uL; Dispense enzyme mixture (final concentrations of 125 nM NTMT1) into Greiner 1536-well black / solid bottom assay plate (Greiner Bio One, Monroe, NC). 2; Compounds; 23 nL; Compounds (at various concentration) and 1uM final concentration of RCC1-6 (SPKRIA) control were transferred via a Kalypsys Pin Tool (Wako USA) equipped with a 1536-slotted pin array (Wako Automation, Richmond, VA). 3; Incubation; 1 min; Incubate at room temperature. 4; Substrate; 1 uL; Dispense 1 uL of substrate solution (100uM SAM, 10uM SAHH, 15uM ThioGlo3 final concentration) was added to the wells bringing the final assay volume to 4uL. The assay plate was covered with metal lids. 5; Detection; Fluorescence; Initial fluorescence readout (background signal) was detected using the ViewLux microplate imager with an excitation filter of 340 nm and 450 nm emission filter. 6; Incubation; 30 min; Assay plates were incubation at room temperature in the dark. 7; Detection; Fluorescence; Final fluorescence readout was detected using the ViewLux microplate imager with an excitation filter of 340 nm and 450 nm emission filter. The data was normalized to the background fluorescence.

N-terminal Xaa-Pro-Lys N-methyltransferase 1 (Homo sapiens), sequence (Q9BV86 whole entry, looked up): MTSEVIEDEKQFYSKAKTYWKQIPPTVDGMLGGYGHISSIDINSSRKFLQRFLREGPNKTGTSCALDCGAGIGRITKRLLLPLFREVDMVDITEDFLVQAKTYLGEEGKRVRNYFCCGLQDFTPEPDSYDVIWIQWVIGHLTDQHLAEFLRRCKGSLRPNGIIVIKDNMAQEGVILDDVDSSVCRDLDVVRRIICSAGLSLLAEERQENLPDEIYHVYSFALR

Compound | Potency
COc1cc(N2CCN(C(C)=O)CC2)ccc1Nc1ncc(Cl)c(Nc2ccc(N3CCN(C(C)=O)CC3)cc2OC)n1 | 22.1 µM (active)
CNC(=O)c1ccccc1Nc1cc(Nc2ccc(N3CCOCC3)cc2OC)ncc1C(F)(F)F | 8.79 µM (active)
O=C([C@@H]1CCCN(c2ccc3[nH]c(C4(n5cc(Cl)cn5)CC4)nc3n2)C1)N1CCCC1 | 22.1 µM (active)
COc1c(C(C)C)c(O)c(O)c2c1C(OC)[C@H]1OC(=O)[C@@]23CCCC(C)(C)[C@H]13 (stereo not given in full) | 6.1 µM (active)
CCN1CCCN(c2nc(NC3CCN(C(C)C)CC3)c3cc(OC)c(OCCCN4CCCCC4)cc3n2)CC1 | 38.8 µM (active)
C=Cc1c(C)c2cc3[nH]c(cc4nc(cc5nc(cc1[nH]2)C(C)=C5CCC(=O)O)C(CCC(=O)O)=C4C)c(C)c3C=C | 15.4 µM (active)
CCn1c(=O)c(-c2ccn[nH]2)cc2c(C)nc(N)nc21 | 49.4 µM (active)
Cc1ccc(S(=O)(=O)Nc2cnccc2C(=O)Nc2nc(-c3cccc(C)c3)cs2)cc1 | inactive
CC[C@@H](C)Nc1cc(C(=O)NC2CC3CC[C@@H](C2)N3c2ccc(C(=O)C3CC3)cn2)c(C)cc1C(N)=O (stereo not given in full) | 35 µM (active)
Cc1cccc(NC(=O)c2c(NC(=O)c3ccccc3)sc3c2CCCC3)c1 | inactive
COc1cc2c(NC3CCN(C4CCCCC4)CC3)nc(N3CCCN(C)CC3)nc2cc1OCCCN1CCCCC1 | 43.5 µM (active)
Cc1cc2c(C(C)C)c(O)c(O)c(C=O)c2c(O)c1-c1c(C)cc2c(C(C)C)c(O)c(O)c(C=O)c2c1O | 38.8 µM (active)
C[C@]12CC[C@@H]3c4ccc(O)c(O)c4CC[C@H]3[C@@H]1CCC2=O | 17.5 µM (active)
Cc1cccc(/C=C/c2ccccc2)n1 | inactive
O=C(NCCN1CCCC1)c1cc(-c2ccc(CN3CCOCC3)cc2)nc2ccc(F)cc12 | 24.1 µM (active)
COc1cc2c(NC3CCN(C4CCCCC4)CC3)nc(N3CCCCC3)nc2cc1OCCOCCN(C)C | 43.5 µM (active)
COc1cc2c(NC3CCN(C4CCCCC4)CC3)nc(N3CCCN(C)CC3)nc2cc1OCCOCCN(C)C | 43.5 µM (active)
CNCCCOc1cc2nc(N3CCCN(C)CC3)nc(NC3CCN(C)CC3)c2cc1OC | 43.5 µM (active)
Oc1cc2c(c(Cl)c1O)CCNCC2c1ccccc1 (stereo not given) | 30.8 µM (active)
COc1c/c(=C2\C=c3ccccc3=N2)[nH]/c1=C/c1[nH]c(C)cc1C | 24.8 µM (active)

Compound | Potency
COc1cc2c(NC3CCN(C)CC3)nc(N3CCCN(C)CC3)nc2cc1OCCCN1CCCCC1 | 43.5 µM (active)
Fc1ccccc1CNCc1ccc(-c2ccnc3[nH]ccc23)cc1 | 49.4 µM (active)
CCOc1ccccc1N1CC(c2nc3ccccc3n2CCCCOc2cc(C)ccc2C)CC1=O (stereo not given) | inactive
C[C@]12C[C@H](O)[C@H]3[C@@H](CCC4=CC(=O)CC[C@@]43C)[C@@H]1CC[C@@H]2C(=O)CO | inactive
Cc1cc(C)nc(NC(=S)N2CCN(c3cccc(S(C)(=O)=O)c3)CC2)c1 | 12.3 µM (active)
CN(C)CCCC1(c2ccc(F)cc2)OCc2cc(C#N)ccc21 (stereo not given) | inactive
COc1ccc(-c2nnc3n2N=C(c2c(OC)cccc2OC)CS3)cc1OC | inactive
CN=c1nc(-c2ccccc2)n(-c2ccccc2)s1 | 5.55 µM (active)
COc1cc2nc(N3CCOCC3)nc(NC(C)C)c2cc1OC | inactive
O=S(=O)(Cc1ccccc1)Nc1ccc(-c2ccc3c(cnn3-c3ccc(F)cc3)c2)c(C(F)(F)F)c1 | inactive
COc1cc2nc(N(C)C)nc(NC3CCN(C)CC3)c2cc1OC | inactive
NCCOc1cc(C(=O)Nc2cc(OCCN)c3ccccc3n2)nc(C(=O)Nc2cc(OCCN)c3ccccc3n2)c1 | 19.4 µM (active)
COc1ccc2nc(-c3cc(OC)c(OC)c(OC)c3)cc(C(=O)NCC(=O)Nc3ccc(C(C)=O)cc3)c2c1 | 31.2 µM (active)
c1cc(CN2CCCCC2)cc(OCCCNc2nc3ccccc3s2)c1 | inactive
CC[N+](CC)(CC)CCOc1cccc(OCC[N+](CC)(CC)CC)c1OCC[N+](CC)(CC)CC | 0.614 µM (active)
COc1cc(N2CCC(O)CC2)ccc1Nc1nc(Nc2ccccc2S(=O)(=O)C(C)C)c2[nH]cnc2n1 | 19.7 µM (active)
COc1ccc(C2CC(=O)N3CN(C4CCCCC4)CSC3=C2C#N)cc1 (stereo not given) | 6.89 µM (active)
COc1cc2c(NC3CCN(C(C)C)CC3)nc(N3CCCCC3)nc2cc1OCCCN1CCCCC1 | inactive
O=C(Nc1ccc(S(=O)(=O)C(F)(F)F)cc1)C1=CCN(c2ncccc2C(F)(F)F)CC1 | inactive
COc1ccc(-c2cc3c(C)nc(N)nc3n(C3CCC(OCCO)CC3)c2=O)cn1 (stereo not given) | 13.9 µM (active)
